About 79,000 compounds went through this panel and 15% of them were active in at least one assay; those are over-represented in the sample as a whole. A number with no mark means an inactive call. Active and inactive are the calls of the source. Rule as the data show it: active = growth inhibition above about 70%; inactive = the rest.

The nature of assay [1]: NCI Yeast Anticancer Drug Screen. Data for the rad50 strain (AID 155).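 Also: 0% = growth of vehicle-only cultures of the same strain.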 The conditions noted are these: S. cerevisiae rad50 strain growth inhibition, hits give high values. Put shortly: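 A DNA repair-deficient yeast mutant serves as the test organism; compound-induced growth inhibition is calculated against vehicle-treated cells.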
A short description of assay [2]: NCI Yeast Anticancer Drug Screen. Data for the mec2-1 strain (AID 157). The conditions noted are these: S. cerevisiae mec2-1 strain, hits give high values. A digest of the protocol:
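Mutant yeast (mec2-1) grown with compound; growth inhibition relative to vehicle control reported.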

Assay [3] can be described thus: NCI Yeast Anticancer Drug Screen. Data for the sgs1 mgt1 strain (AID 161).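 Also: 0% = growth of cultures given vehicle only.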 As to conditions: S. cerevisiae sgs1 mgt1 strain, hits give high values. A digest of the protocol: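 Yeast cells carrying a defined DNA-repair defect were exposed to test compounds. Growth inhibition was measured relative to vehicle-treated controls.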
The nature of assay [4]: NCI Yeast Anticancer Drug Screen. Data for the cln2 rad14 strain (AID 165).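 Also: 0% = growth equal to vehicle treated cultures.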 As to conditions: S. cerevisiae cln2 rad14 strain, hits give high values. Put shortly:
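Readout is yeast growth inhibition versus vehicle-treated controls, using a strain with cln2 and rad14 alterations exposed to compound.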

A short description of assay [5]: NCI Yeast Anticancer Drug Screen. Data for the bub3 strain (AID 167). As to conditions: S. cerevisiae bub3 mutant strain, hits give high values. Put shortly: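 Inhibition values come from growth of compound-treated mutant yeast normalised to vehicle-treated controls.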
Assay [6] can be described thus: NCI Yeast Anticancer Drug Screen. Data for the mlh1 rad18 strain (AID 175). The conditions noted are these: S. cerevisiae mlh1 rad18 strain growth inhibition, hits give high values. A digest of the protocol:
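Genetically defined yeast (DNA repair-deficient) exposed to compounds; growth inhibition determined relative to vehicle.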

Setting [7] is: at 5.0 µM (retest, dose inferred, filed as 0.5).
Setting [8] is: at 50.0 µM (retest, dose inferred, filed as 5.0).

`CC/C(=C(/CC)c1ccc([O-])cc1)c1ccc([O-])cc1.CC/C(=C(\CC)c1ccc([O-])cc1)c1ccc([O-])cc1.O=C([CH-]C(=O)c1ccccc1)c1ccccc1.O=C([CH-]C(=O)c1ccccc1)c1ccccc1.O=C([CH-]C(=O)c1ccccc1)c1ccccc1.O=C([CH-]C(=O)c1ccccc1)c1ccccc1.[Ti+4].[Ti+4]`: the growth inhibition in assay [1] (setting [7]) was 84% (active); in assay [1] (setting [8]), 96% (active); in assay [1] (at 50.0 µM), 77.3% (active); in assay [2] (setting [7]) it was 97% (active); in assay [2] (setting [8]), 97% (active); in assay [2] (at 50.0 µM), 84% (active). In addition, the growth inhibition in assay [3] (setting [7]) was 97% (active); in assay [3] (setting [8]), 96% (active); in assay [3] (at 50.0 µM), 84.4% (active); in assay [4] (setting [7]), 94% (active); in assay [4] (setting [8]), 96% (active); in assay [4] (at 50.0 µM), 80% (active). In addition, the growth inhibition in assay [5] (setting [7]) is 98% (active); in assay [5] (setting [8]) it was 88% (active); in assay [5] (at 50.0 µM), 60.9%; in assay [6] (setting [7]), 94% (active); in assay [6] (setting [8]), 93% (active); in assay [6] (at 50.0 µM) it was 80% (active).

`COc1ccc(-c2cc(-c3ccc(OC)cc3OC)[n+](C)c(-c3ccc(OC)cc3OC)c2)cc1`: the growth inhibition in assay [1] (setting [7]) was 97% (active); in assay [1] (setting [8]) it was 98% (active); in assay [1] (at 50.0 µM), 90% (active); in assay [2] (setting [7]), 98% (active); in assay [2] (setting [8]), 99% (active); in assay [2] (at 50.0 µM) it was 93% (active). Also, the growth inhibition in assay [3] (setting [7]) is 98% (active); in assay [3] (setting [8]), 99% (active); in assay [3] (at 50.0 µM) it was 86.2% (active); in assay [4] (setting [7]), 97% (active); in assay [4] (setting [8]), 98% (active); in assay [4] (at 50.0 µM), 88.2% (active). Also, the growth inhibition in assay [5] (setting [7]) is 98% (active); in assay [5] (setting [8]), 99% (active); in assay [5] (at 50.0 µM), 81.8% (active); in assay [6] (setting [7]), 97% (active); in assay [6] (setting [8]) it was 99% (active); in assay [6] (at 50.0 µM), 93% (active).

With `O=C(O)c1cc2c3ccccc3sc2c2ccccc12`, the growth inhibition was -2% in assay [1] (setting [7]); 4% in assay [1] (setting [8]); 55.4% in assay [1] (at 50.0 µM); -3% in assay [2] (setting [7]); -4% in assay [2] (setting [8]); 5.3% in assay [2] (at 50.0 µM). In addition, the growth inhibition in assay [3] (setting [7]) is -1%; in assay [3] (setting [8]), 3%; in assay [3] (at 50.0 µM), 15.1%; in assay [4] (setting [7]) it was -3%; in assay [4] (setting [8]), -3%; in assay [4] (at 50.0 µM), 2.45%. The growth inhibition was -3% in assay [5] (setting [7]); -2% in assay [5] (setting [8]); 19.7% in assay [5] (at 50.0 µM); -3% in assay [6] (setting [7]); -2% in assay [6] (setting [8]); 28% in assay [6] (at 50.0 µM).

Regarding `NC(N)=NS(=O)(=O)c1ccc(N=Cc2c3ccccc3nc3cc(Cl)ccc23)cc1`, the growth inhibition in assay [1] (setting [7]) is 5%; in assay [1] (setting [8]), -4%; in assay [1] (at 50.0 µM), 95.1% (active); in assay [2] (setting [7]) it was 11%; in assay [2] (setting [8]) it was -2%; in assay [2] (at 50.0 µM) it was 93% (active). Besides, the growth inhibition was 4% in assay [3] (setting [7]); -5% in assay [3] (setting [8]); 96.2% (active) in assay [3] (at 50.0 µM); -5% in assay [4] (setting [7]); -3% in assay [4] (setting [8]); 91.5% (active) in assay [4] (at 50.0 µM). Also, the growth inhibition was 10% in assay [5] (setting [7]); 0% in assay [5] (setting [8]); 26.5% in assay [5] (at 50.0 µM); 6% in assay [6] (setting [7]); -2% in assay [6] (setting [8]); 97% (active) in assay [6] (at 50.0 µM).

Turning to `Cc1cc(N=[N+]=[N-])c2cc(C3CCCCC3)ccc2n1`, the growth inhibition in assay [1] (setting [7]) was 12%; in assay [1] (setting [8]), 99% (active); in assay [1] (at 50.0 µM), 96.5% (active); in assay [2] (setting [7]) it was 8%; in assay [2] (setting [8]), 98% (active); in assay [2] (at 50.0 µM) it was 78.8% (active). For the same molecule, the growth inhibition in assay [3] (setting [7]) was 7%; in assay [3] (setting [8]), 99% (active); in assay [3] (at 50.0 µM), 97.8% (active); in assay [4] (setting [7]) it was 8%; in assay [4] (setting [8]), 69%; in assay [4] (at 50.0 µM) it was 90.3% (active). Besides, the growth inhibition is 0% in assay [5] (setting [7]); 96% (active) in assay [5] (setting [8]); 90.9% (active) in assay [5] (at 50.0 µM); -2% in assay [6] (setting [7]); 99% (active) in assay [6] (setting [8]); 96.8% (active) in assay [6] (at 50.0 µM).

Turning to `CC(=O)c1ccc([N+](=O)[O-])o1`, the growth inhibition in assay [1] (setting [7]) is 19%; in assay [1] (setting [8]) it was 98% (active); in assay [1] (at 50.0 µM), 96.5% (active); in assay [2] (setting [7]), 22%; in assay [2] (setting [8]), 99% (active); in assay [2] (at 50.0 µM) it was 92.2% (active). Also, the growth inhibition is 11% in assay [3] (setting [7]); 61% in assay [3] (setting [8]); 91.3% (active) in assay [3] (at 50.0 µM); 0% in assay [4] (setting [7]); 97% (active) in assay [4] (setting [8]); 86.9% (active) in assay [4] (at 50.0 µM). In addition, the growth inhibition was 21% in assay [5] (setting [7]); 99% (active) in assay [5] (setting [8]); 92.5% (active) in assay [5] (at 50.0 µM); 38% in assay [6] (setting [7]); 99% (active) in assay [6] (setting [8]); 98.4% (active) in assay [6] (at 50.0 µM).

As for `N#CC1C(=O)NC(=O)C(C#N)C1c1ccc(Cl)c(Cl)c1` (configuration not stated), the growth inhibition in assay [1] (setting [7]) is -1%; in assay [1] (setting [8]), 42%; in assay [1] (at 50.0 µM), 89.2% (active); in assay [2] (setting [7]), -1%; in assay [2] (setting [8]), 35%; in assay [2] (at 50.0 µM), 39.5%. Also, the growth inhibition is 1% in assay [3] (setting [7]); 26% in assay [3] (setting [8]); 57.5% in assay [3] (at 50.0 µM); -7% in assay [4] (setting [7]); -2% in assay [4] (setting [8]); 21.9% in assay [4] (at 50.0 µM). Moreover, the growth inhibition in assay [5] (setting [7]) is -8%; in assay [5] (setting [8]), 34%; in assay [5] (at 50.0 µM), 58.3%; in assay [6] (setting [7]) it was -2%; in assay [6] (setting [8]), 53%; in assay [6] (at 50.0 µM) it was 63.4%.

`O=C(N/C(=C\c1ccc(Oc2ccc(Cl)c(Cl)c2)cc1)c1nc2ccccc2[nH]1)c1ccccc1`: the growth inhibition in assay [1] (setting [7]) was 29%; in assay [1] (setting [8]) it was 97% (active); in assay [1] (at 50.0 µM), 97.8% (active); in assay [2] (setting [7]), 10%; in assay [2] (setting [8]), 97% (active); in assay [2] (at 50.0 µM) it was 98.3% (active). The growth inhibition is 10% in assay [3] (setting [7]); 97% (active) in assay [3] (setting [8]); 98% (active) in assay [3] (at 50.0 µM); 13% in assay [4] (setting [7]); 65% in assay [4] (setting [8]); 95.6% (active) in assay [4] (at 50.0 µM). Also, the growth inhibition was 15% in assay [5] (setting [7]); 95% (active) in assay [5] (setting [8]); 97.2% (active) in assay [5] (at 50.0 µM); 6% in assay [6] (setting [7]); 89% (active) in assay [6] (setting [8]); 98.2% (active) in assay [6] (at 50.0 µM).

On to `O=C1OC(=O)C2C=CC=CC12` (configuration not stated), for which the growth inhibition in assay [1] (setting [7]) is 2%; in assay [1] (setting [8]) it was -5%; in assay [1] (at 50.0 µM) it was 50%; in assay [2] (setting [7]) it was -1%; in assay [2] (setting [8]), -9%; in assay [2] (at 50.0 µM) it was -8.45%. The growth inhibition in assay [3] (setting [7]) was 2%; in assay [3] (setting [8]), 4%; in assay [3] (at 50.0 µM) it was -7.9%; in assay [4] (setting [7]), -1%; in assay [4] (setting [8]) it was -6%; in assay [4] (at 50.0 µM) it was -74.8%. The growth inhibition in assay [5] (setting [7]) is -3%; in assay [5] (setting [8]), 2%; in assay [5] (at 50.0 µM), 6.15%; in assay [6] (setting [7]), 14%; in assay [6] (setting [8]) it was 2%; in assay [6] (at 50.0 µM), -12.2%.

For the origin of these results see PubChem BioAssay (NCI).
